Results on 4 compounds are retold here after PubChem BioAssay (EPA / NIEHS).

In general, AC50 refers to the concentration giving half of the maximal activity seen.

Structures are written as SMILES. Activity calls are given as the source filed them. How the source made its calls: active means hit-call score of the fitted dose curve at least 0.9, where 1 is the maximum; inactive means score below 0.9.

Common to all, as to settings: mRNA level, 48 h; actives raise or lower the signal
Read-out in assay [1]: Pro-epidermal growth factor (Homo sapiens) (UniProt P01133)
Nature of the assay: LTEA_HepaRG_EGF: Life Technologies and Expression Analysis (LTEA) Assay for Epidermal growth factor (EGF) using HepaRG (AID 2283489). Put shortly:
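HepaRG cells (~100,000/well, 48 h pre-culture) exposed in duplicate for 48 h in serum-free induction medium to 8 half-log concentrations up to 100 uM in 0.5% DMSO. EGF mRNA by qRT-PCR, normalized to ACTB/GAPDH/POLR2A; bidirectional fit versus DMSO.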

Read-out in assay [2]: Early growth response protein 1 (EGR1) transcription factor, EGR1 (gene 1958)
Description: LTEA_HepaRG_EGR1: Life Technologies and Expression Analysis (LTEA) Assay for Early growth response protein 1 (EGR1) transcription factor using HepaRG (AID 2283490). Put shortly:
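HepaRG, 48 h exposure, 8-pt half-log series from 100 uM, 0.5% DMSO vehicle; EGR1 transcript by TaqMan qRT-PCR (Fluidigm array), housekeeping-normalized; bidirectional fit relative to DMSO baseline.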

Read-out in assay [3]: Ezrin (EZR), EZR (gene 7430)
Description: LTEA_HepaRG_EZR: Life Technologies and Expression Analysis (LTEA) Assay for Ezrin (EZR) using HepaRG (AID 2283491). Put shortly: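 EZR transcript levels came from Fluidigm qRT-PCR and were normalized to three housekeeping genes after 48 h chemical exposure of HepaRG cells. Dosing used an 8-point half-log series with a 100 uM top concentration in 0.5% DMSO, tested in duplicate; both directions were fitted versus vehicle.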

Read-out in assay [4]: Cytochrome P450 3A7 (Homo sapiens) (UniProt P24462)
Description: LTEA_HepaRG_CYP3A7: Life Technologies and Expression Analysis (LTEA) Assay for CYP3A7 using HepaRG (AID 2283492). Put shortly: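 Differentiated HepaRG cells in serum-free induction medium exposed 48 h in duplicate to 8-point half-log series from 100 uM top in 0.5% DMSO. CYP3A7 mRNA by qRT-PCR, normalized to ACTB/GAPDH/POLR2A, bidirectional fit versus DMSO.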

Read-out in assay [5]: CYP3A5 (gene 1577)
Description: LTEA_HepaRG_CYP3A5: Life Technologies and Expression Analysis (LTEA) Assay for CYP3A5 using HepaRG (AID 2283493). An outline of the steps: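 Human HepaRG hepatic cells receive 48 h chemical treatment at eight concentrations (half-log steps from 100 uM) in 0.5% DMSO. Expression of CYP3A5 is quantified by Fluidigm qRT-PCR and normalized to three reference genes.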

Read-out in assay [6]: Fatty Acid-Binding Protein 1 (FABP1), FABP1 (gene 2168)
Description: LTEA_HepaRG_FABP1: Life Technologies and Expression Analysis (LTEA) Assay for Fatty Acid-Binding Protein 1 (FABP1) using HepaRG (AID 2283494). Put shortly: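 qRT-PCR readout of FABP1 transcript (normalized to three housekeeping genes) after 48 h chemical exposure of HepaRG cells; eight concentrations, half-log steps, max 100 uM, 0.5% DMSO vehicle; gain or loss fitted relative to DMSO baseline.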

Read-out in assay [7]: Cytochrome P450 4A22 (Homo sapiens) (UniProt Q5TCH4)
Description: LTEA_HepaRG_CYP4A22: Life Technologies and Expression Analysis (LTEA) Assay for Cytochrome P450 4A22 (CYP4A22) using HepaRG (AID 2283495). An outline of the steps:
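Differentiated HepaRG cells in serum-free induction medium exposed 48 h in duplicate to eight half-log concentrations up to 100 uM in 0.5% DMSO. CYP4A22 mRNA quantified by TaqMan qRT-PCR, normalized to ACTB, GAPDH and POLR2A; bidirectional fit versus DMSO.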

Read-out in assay [8]: Cytochrome P450 7A1 (Homo sapiens) (UniProt P22680)
Description: LTEA_HepaRG_CYP7A1: Life Technologies and Expression Analysis (LTEA) Assay for Cytochrome P450 7A1 (CYP7A1) using HepaRG (AID 2283496). An outline of the steps:
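HepaRG, 48 h exposure, 8-pt half-log series from 100 uM, 0.5% DMSO vehicle, duplicates. Readout: TaqMan qRT-PCR mRNA vs three housekeeping genes; bidirectional curve fit against DMSO baseline.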

Read-out in assay [9]: Glutathione S-Transferase (GSTA2), GSTA2 (gene 2939)
Description: LTEA_HepaRG_GSTA2: Life Technologies and Expression Analysis (LTEA) Assay for Glutathione S-Transferase (GSTA2) using HepaRG (AID 2283497). An outline of the steps: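 qRT-PCR readout of GSTA2 transcript, normalized to three housekeeping genes, fitted bidirectionally against 0.5% DMSO baseline. Differentiated HepaRG cells received compound for 48 h at 8 concentrations (top 100 uM, half-log steps).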

Read-out in assay [10]: Glutamate-cysteine ligase catalytic (GCLC), GCLC (gene 2729)
Description: LTEA_HepaRG_GCLC: Life Technologies and Expression Analysis (LTEA) Assay for Glutamate-cysteine ligase catalytic (GCLC) using HepaRG (AID 2283498). An outline of the steps:
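HepaRG, 48 h exposure, 8-pt half-log series from 100 uM, 0.5% DMSO vehicle; TaqMan qRT-PCR for GCLC mRNA, housekeeping-normalized; bidirectional curve fit vs DMSO baseline.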

Read-out in assay [11]: growth arrest and DNA damage 45 (GADD45G), GADD45G (gene 10912)
Description: LTEA_HepaRG_GADD45G: Life Technologies and Expression Analysis (LTEA) Assay for growth arrest and DNA damage 45 (GADD45G) using HepaRG (AID 2283499). An outline of the steps: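 Differentiated human HepaRG cells, 48 h post-plating, exposed 48 h in serum-free induction medium to 8 half-log concentrations (top 100 uM, 0.5% DMSO) in duplicate. GADD45G mRNA measured by Fluidigm TaqMan qRT-PCR, normalized to ACTB, GAPDH, POLR2A; bidirectional fit versus DMSO.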

Read-out in assay [12]: Glutamate-cysteine ligase regulatory (GCLM), GCLM (gene 2730)
Nature of the assay: LTEA_HepaRG_GCLM: Life Technologies and Expression Analysis (LTEA) Assay for Glutamate-cysteine ligase regulatory (GCLM) using HepaRG (AID 2283500). Put shortly:
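Endpoint is GCLM transcript level by qRT-PCR, normalized to three housekeeping genes, after 48 h chemical exposure of human HepaRG cells (0.5% DMSO vehicle, top 100 uM, half-log dilutions). Fitting was bidirectional relative to DMSO.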

Read-out in assay [13]: Glutathione S-transferase M3 (GSTM3), GSTM3 (gene 2947)
Description: LTEA_HepaRG_GSTM3: Life Technologies and Expression Analysis (LTEA) Assay for Glutathione S-transferase M3 (GSTM3) using HepaRG (AID 2283501). An outline of the steps:
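Differentiated human HepaRG cells were exposed in duplicate for 48 h in serum-free induction medium, 8 points from 100 uM top in half-log steps, 0.5% DMSO. GSTM3 mRNA was measured by TaqMan qRT-PCR, normalized to ACTB, GAPDH and POLR2A; bidirectional fit versus DMSO.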

Read-out in assay [14]: Hypoxia-inducible factor 1-alpha (Homo sapiens) (UniProt Q16665)
Nature of the assay: LTEA_HepaRG_HIF1A: Life Technologies and Expression Analysis (LTEA) Assay for Hypoxia-inducible factor 1 (HIF1A) Trancription factor using HepaRG (AID 2283503). An outline of the steps: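 HIF1A transcript level read by qRT-PCR (ACTB, GAPDH, POLR2A normalization) after 48 h chemical exposure of HepaRG cultures. Eight half-log concentrations, top 100 uM, 0.5% DMSO vehicle, duplicates; bidirectional curve fit against DMSO baseline.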

Read-out in assay [15]: 3-Hydroxy-3-Methylglutaryl-CoA Synthase 2 (HMGCS2), HMGCS2 (gene 3158)
Description: LTEA_HepaRG_HMGCS2: Life Technologies and Expression Analysis (LTEA) Assay for 3-Hydroxy-3-Methylglutaryl-CoA Synthase 2 (HMGCS2) using HepaRG (AID 2283504). An outline of the steps: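 Human HepaRG cells in serum-free induction medium were exposed in duplicate for 48 h to 8-point half-log series from 100 uM top in 0.5% DMSO. HMGCS2 mRNA measured by TaqMan qRT-PCR, normalised to ACTB, GAPDH, POLR2A; bidirectional fit versus DMSO.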

Read-out in assay [16]: HGF (gene 3082)
Description: LTEA_HepaRG_HGF: Life Technologies and Expression Analysis (LTEA) Assay for Hepatocyte Growth Facto (HGF) using HepaRG (AID 2283505). An outline of the steps: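 Differentiated HepaRG cells in serum-free induction medium exposed 48 h in duplicate, 8 half-log concentrations from 100 uM in 0.5% DMSO. HGF mRNA by qRT-PCR, normalised to ACTB, GAPDH, POLR2A; bidirectional fitting.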

Read-out in assay [17]: Insulin Like Growth Factor 1 (IGF1), IGF1 (gene 3479)
Nature of the assay: LTEA_HepaRG_IGF1: Life Technologies and Expression Analysis (LTEA) Assay for Insulin Like Growth Factor 1 (IGF1) using HepaRG (AID 2283506). Put shortly:
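Cells are thawed, plated and cultured 48 h, then exposed in duplicate to chemical (highest 100 uM, half-log steps, 0.5% DMSO) for another 48 h. Total RNA is analysed by Fluidigm qRT-PCR for IGF1 expression relative to vehicle.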

Read-out in assay [18]: Intercellular Adhesion Molecule 1 (ICAM1), ICAM1 (gene 3383)
Description: LTEA_HepaRG_ICAM1: Life Technologies and Expression Analysis (LTEA) Assay for Intercellular Adhesion Molecule 1 (ICAM1) using HepaRG (AID 2283507). An outline of the steps:
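Differentiated human HepaRG cells in serum-free induction medium exposed 48 h in duplicate to 8 half-log concentrations (top 100 uM, 0.5% DMSO). ICAM1 mRNA quantified by TaqMan qRT-PCR, normalized to ACTB, GAPDH and POLR2A; bidirectional fitting versus DMSO.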

Read-out in assay [19]: Insulin-like growth factor-binding protein 1 (IGFBP1), IGFBP1 (gene 3484)
Nature of the assay: LTEA_HepaRG_IGFBP1: Life Technologies and Expression Analysis (LTEA) Assay for Insulin-like growth factor-binding protein 1 (IGFBP1) using HepaRG (AID 2283508). Put shortly: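 HepaRG cells, plated 48 h then switched to serum-free induction medium, exposed in duplicate for 48 h to 8-point half-log series from 100 uM in 0.5% DMSO. mRNA measured by qRT-PCR, normalized to ACTB/GAPDH/POLR2A; bidirectional fit versus DMSO.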

Read-out in assay [20]: Heat shock 70 kDa protein 1 (HSPA1A), gene 3303
Description: LTEA_HepaRG_HSPA1A: Life Technologies and Expression Analysis (LTEA) Assay for Heat shock 70 kDa protein 1 (HSPA1A) using HepaRG (AID 2283502). Put shortly:
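Cells were plated and cultured for 48 h, then switched to serum-free induction medium. Chemicals were added at eight half-log concentrations up to 100 uM for 48 h. RNA was then isolated and HSPA1A measured by qRT-PCR with bidirectional curve fitting against DMSO.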

Sequence of Hypoxia-inducible factor 1-alpha (Homo sapiens) (Q16665 whole entry, looked up): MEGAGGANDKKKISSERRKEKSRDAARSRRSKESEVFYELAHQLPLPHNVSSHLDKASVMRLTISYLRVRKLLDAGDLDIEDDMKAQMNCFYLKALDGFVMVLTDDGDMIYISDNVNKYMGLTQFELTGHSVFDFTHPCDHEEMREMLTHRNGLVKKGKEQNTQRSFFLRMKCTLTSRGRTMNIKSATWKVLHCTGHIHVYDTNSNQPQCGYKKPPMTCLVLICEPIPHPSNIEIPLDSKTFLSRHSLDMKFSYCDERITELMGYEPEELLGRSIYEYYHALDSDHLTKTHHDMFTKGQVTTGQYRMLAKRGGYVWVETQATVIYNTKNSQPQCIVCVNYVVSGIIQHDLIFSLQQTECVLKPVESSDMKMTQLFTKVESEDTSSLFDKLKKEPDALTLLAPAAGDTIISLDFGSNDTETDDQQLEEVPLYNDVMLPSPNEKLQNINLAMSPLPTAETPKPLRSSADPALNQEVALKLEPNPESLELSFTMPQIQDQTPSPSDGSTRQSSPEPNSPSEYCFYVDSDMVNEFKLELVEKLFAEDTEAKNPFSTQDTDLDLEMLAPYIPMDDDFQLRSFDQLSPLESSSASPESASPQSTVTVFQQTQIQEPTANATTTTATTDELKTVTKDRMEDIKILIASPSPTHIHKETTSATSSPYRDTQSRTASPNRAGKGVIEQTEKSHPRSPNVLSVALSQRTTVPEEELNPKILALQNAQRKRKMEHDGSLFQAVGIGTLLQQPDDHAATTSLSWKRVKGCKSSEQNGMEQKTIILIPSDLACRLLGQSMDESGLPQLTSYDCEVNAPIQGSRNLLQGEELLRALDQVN
Sequence of Cytochrome P450 3A7 (Homo sapiens) (P24462 whole entry, looked up): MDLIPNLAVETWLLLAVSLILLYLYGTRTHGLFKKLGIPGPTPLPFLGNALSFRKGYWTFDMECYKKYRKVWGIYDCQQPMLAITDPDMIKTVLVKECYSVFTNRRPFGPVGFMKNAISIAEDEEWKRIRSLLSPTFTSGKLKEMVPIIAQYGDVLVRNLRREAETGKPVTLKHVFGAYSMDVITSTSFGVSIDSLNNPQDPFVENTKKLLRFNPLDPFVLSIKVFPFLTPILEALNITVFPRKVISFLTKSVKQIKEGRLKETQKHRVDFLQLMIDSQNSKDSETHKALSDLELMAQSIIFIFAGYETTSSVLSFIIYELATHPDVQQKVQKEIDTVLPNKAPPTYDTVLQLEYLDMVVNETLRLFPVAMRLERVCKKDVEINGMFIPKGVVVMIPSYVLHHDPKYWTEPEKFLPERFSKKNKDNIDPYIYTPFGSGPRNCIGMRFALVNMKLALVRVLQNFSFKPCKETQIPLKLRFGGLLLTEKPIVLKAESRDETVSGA

For the compound `O=C(O)CCCCC(=O)O`, the outcome in [1], in assay [2], in assay [3], in assay [4], in assay [5] and in assay [6] was inactive. Further, the compound was called inactive in assay [7], in [8], in assay [9], in [10], in assay [11] and in assay [12]. Besides, the call in [13], in assay [14], in assay [15], in [16], in assay [17] and in assay [18] was inactive. Moreover, the outcome in assay [19] was inactive.

Regarding `CC(C)(C)c1cc(O)c(C(C)(C)C)cc1O`, the compound was called inactive in [1], in [3], in assay [10], in assay [11], in assay [12] and in assay [20]. Further, the outcome in assay [16] was inactive. Besides, the AC50 in assay [2] was 50 µM (active); in [6], 94.3 µM (active); in assay [9] it was 77.8 µM (active); in assay [13] it was 50 µM (active); in assay [14], 78.5 µM (active); in assay [15], 78.2 µM (active). For the same compound, the concentration at half-maximal activity (AC50) in assay [17] is 82.4 µM (active); in [18], 50 µM (active); in [19], 50 µM (active).

Turning to `Oc1ccc2c(c1)OC[C@@H](N1CCC(O)(c3ccc(F)cc3)CC1)[C@H]2O`, the compound was called inactive in assay [1], in [2], in assay [3], in assay [4], in assay [5] and in assay [6]. For the same compound, the call in assay [7], in assay [8], in assay [9], in [10], in assay [11] and in assay [12] was inactive. The call in assay [13], in [20], in [14], in assay [15], in [17] and in assay [18] was inactive. Further, in [19], the outcome was inactive.

Turning to `Cc1ccc(C(C)C)c(O)c1`, the call in assay [1], in [2], in assay [3], in assay [4], in [5] and in assay [6] was inactive. Moreover, the outcome in assay [7], in assay [8], in assay [9], in assay [10], in assay [11] and in assay [12] was inactive. Also, the compound was called inactive in assay [13], in assay [20], in [14], in assay [15], in [16] and in assay [17]. The call in assay [19] was inactive.
